A number with no mark means an inactive call.
Columns and labels:
Assay in all cases: log2 ratio of Biotin-Ahx-Ub-VS probe labelling (fragment/DMSO); higher = less target engagement (more negative = stronger competition), active = hit call of the paper (q ≤ 0.05, log2 ratio ≤ -1)
Conditions in all cases: compound concentration: 200 uM; treatment time: 3 h
[1] = target: T1, ALG13 (UniProt Q9NP73)
T1 sequence (whole entry): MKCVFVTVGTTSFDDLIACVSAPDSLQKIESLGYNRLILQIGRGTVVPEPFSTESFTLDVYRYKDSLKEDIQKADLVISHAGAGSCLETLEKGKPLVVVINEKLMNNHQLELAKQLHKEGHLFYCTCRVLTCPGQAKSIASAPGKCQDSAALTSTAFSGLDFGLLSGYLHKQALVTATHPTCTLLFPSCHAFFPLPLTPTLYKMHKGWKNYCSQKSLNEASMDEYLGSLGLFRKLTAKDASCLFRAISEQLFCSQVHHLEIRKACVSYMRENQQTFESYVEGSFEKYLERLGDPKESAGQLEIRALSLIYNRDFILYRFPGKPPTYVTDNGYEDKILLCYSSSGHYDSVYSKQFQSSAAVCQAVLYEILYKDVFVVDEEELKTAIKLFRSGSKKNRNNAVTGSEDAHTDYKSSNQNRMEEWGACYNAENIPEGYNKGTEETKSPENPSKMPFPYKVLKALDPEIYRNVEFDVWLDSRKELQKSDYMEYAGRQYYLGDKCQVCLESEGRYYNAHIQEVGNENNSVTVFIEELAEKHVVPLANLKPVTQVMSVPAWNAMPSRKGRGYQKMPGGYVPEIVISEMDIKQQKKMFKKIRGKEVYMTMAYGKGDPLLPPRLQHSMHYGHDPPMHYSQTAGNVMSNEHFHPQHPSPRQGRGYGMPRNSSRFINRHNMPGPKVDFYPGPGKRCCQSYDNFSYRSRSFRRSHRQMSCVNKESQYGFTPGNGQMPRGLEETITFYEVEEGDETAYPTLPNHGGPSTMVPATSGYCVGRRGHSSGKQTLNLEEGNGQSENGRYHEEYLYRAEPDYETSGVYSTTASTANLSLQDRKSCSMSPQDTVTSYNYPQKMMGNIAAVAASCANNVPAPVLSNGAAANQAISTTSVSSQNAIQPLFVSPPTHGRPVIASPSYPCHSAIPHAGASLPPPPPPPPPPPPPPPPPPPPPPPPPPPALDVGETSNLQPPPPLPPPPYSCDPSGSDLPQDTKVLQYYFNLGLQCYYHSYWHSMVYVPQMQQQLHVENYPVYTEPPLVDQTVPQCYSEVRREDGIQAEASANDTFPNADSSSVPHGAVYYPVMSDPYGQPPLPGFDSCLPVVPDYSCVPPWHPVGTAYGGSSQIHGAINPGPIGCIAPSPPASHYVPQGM
Outline: (§1)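 Fragment (200 µM) or vehicle was incubated for 3 h with triplicate HEK293T lysate samples of 495 µg, which were then treated with Biotin-Ahx-Ub-VS at 0.5 µM final for 1 h. Labelled DUBs were enriched on NeutrAvidin, digested with LysC and trypsin, and analysed by diaPASEF LC-MS/MS. Values are average log2 fragment/vehicle ratios from an unpaired t-test on global-median-normalised Spectronaut label-free quantities, using proteins with ≥2 unique peptides.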

[2] = target: ATXN3 (UniProt P54252)
Chain of ATXN3 (P54252 whole entry): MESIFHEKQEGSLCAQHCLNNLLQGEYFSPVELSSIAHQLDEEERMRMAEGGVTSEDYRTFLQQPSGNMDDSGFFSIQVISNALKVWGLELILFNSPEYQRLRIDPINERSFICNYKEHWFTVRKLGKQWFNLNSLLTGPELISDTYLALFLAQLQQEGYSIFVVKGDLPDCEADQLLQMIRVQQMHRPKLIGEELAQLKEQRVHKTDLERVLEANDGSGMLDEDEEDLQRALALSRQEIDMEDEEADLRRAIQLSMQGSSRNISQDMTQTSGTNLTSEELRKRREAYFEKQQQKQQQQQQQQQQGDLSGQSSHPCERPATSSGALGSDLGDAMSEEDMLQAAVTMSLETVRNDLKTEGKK
Outline: as §1

[3] = target: T2, BAP1 (UniProt Q92560)
T2 sequence (whole entry): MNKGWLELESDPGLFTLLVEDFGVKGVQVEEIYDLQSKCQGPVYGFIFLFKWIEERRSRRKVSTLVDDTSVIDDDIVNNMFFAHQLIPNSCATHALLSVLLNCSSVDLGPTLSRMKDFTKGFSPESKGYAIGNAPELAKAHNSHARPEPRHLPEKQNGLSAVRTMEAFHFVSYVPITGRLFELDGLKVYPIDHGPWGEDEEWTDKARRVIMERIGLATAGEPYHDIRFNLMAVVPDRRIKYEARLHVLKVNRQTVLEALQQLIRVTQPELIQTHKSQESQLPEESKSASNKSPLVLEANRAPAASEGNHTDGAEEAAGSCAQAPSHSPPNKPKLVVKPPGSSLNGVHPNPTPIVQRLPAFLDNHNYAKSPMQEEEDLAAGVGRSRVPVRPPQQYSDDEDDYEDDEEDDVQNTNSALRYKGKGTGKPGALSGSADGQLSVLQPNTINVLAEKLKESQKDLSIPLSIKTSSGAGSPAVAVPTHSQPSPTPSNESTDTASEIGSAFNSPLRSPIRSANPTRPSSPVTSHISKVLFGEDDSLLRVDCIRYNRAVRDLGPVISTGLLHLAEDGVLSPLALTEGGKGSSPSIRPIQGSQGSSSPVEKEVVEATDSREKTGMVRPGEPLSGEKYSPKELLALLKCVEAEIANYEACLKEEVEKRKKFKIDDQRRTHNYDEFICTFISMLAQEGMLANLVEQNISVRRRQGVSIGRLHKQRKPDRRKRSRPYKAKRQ
Outline: as §1

[4] = target: EIF3F (UniProt O00303)
Chain of EIF3F (O00303 whole entry): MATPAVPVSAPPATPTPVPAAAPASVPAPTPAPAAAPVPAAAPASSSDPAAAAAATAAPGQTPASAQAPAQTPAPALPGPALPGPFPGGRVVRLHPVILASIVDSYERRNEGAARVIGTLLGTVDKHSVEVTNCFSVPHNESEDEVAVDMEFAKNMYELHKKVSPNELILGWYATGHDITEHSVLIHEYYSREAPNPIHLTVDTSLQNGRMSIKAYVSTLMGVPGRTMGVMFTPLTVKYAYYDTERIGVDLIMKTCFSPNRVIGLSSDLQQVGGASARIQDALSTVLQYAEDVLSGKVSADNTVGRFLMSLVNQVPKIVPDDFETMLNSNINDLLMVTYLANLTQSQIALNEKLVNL
Outline: as §1

[5] = target: EIF3H (UniProt O15372)
Chain of EIF3H (O15372 whole entry): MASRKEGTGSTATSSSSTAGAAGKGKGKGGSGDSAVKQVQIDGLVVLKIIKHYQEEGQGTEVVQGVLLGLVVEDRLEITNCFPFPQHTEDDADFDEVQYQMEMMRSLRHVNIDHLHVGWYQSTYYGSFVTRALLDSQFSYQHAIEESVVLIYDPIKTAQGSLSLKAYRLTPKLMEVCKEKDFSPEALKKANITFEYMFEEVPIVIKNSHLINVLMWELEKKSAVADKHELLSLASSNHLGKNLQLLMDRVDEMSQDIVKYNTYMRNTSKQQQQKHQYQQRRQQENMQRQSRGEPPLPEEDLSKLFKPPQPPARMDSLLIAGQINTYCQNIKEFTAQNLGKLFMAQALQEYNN
Outline: as §1

[6] = target: T3, FAM105A (UniProt Q9NUU6)
T3 sequence (whole entry): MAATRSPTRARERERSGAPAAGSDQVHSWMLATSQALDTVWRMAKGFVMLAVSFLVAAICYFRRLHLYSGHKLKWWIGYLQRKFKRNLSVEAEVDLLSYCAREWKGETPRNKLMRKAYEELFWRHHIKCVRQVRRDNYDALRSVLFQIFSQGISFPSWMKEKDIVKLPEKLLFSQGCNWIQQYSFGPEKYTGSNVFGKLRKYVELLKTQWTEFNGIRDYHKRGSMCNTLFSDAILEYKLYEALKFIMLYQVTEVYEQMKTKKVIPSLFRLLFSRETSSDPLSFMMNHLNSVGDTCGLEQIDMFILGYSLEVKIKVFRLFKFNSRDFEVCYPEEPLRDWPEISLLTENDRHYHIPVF
Outline: as §1

[7] = target: OTUB1 (UniProt Q96FW1)
Chain of OTUB1 (Q96FW1 whole entry): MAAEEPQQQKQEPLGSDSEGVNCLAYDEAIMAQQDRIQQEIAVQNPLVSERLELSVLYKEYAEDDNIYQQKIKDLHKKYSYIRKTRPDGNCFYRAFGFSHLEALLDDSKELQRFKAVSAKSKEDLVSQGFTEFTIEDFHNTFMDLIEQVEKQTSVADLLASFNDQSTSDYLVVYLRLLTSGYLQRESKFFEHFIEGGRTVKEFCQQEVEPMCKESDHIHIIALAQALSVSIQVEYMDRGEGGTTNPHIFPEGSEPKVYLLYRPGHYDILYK
Outline: as §1

[8] = target: T4, OTUD4 (UniProt Q01804)
T4 sequence (whole entry): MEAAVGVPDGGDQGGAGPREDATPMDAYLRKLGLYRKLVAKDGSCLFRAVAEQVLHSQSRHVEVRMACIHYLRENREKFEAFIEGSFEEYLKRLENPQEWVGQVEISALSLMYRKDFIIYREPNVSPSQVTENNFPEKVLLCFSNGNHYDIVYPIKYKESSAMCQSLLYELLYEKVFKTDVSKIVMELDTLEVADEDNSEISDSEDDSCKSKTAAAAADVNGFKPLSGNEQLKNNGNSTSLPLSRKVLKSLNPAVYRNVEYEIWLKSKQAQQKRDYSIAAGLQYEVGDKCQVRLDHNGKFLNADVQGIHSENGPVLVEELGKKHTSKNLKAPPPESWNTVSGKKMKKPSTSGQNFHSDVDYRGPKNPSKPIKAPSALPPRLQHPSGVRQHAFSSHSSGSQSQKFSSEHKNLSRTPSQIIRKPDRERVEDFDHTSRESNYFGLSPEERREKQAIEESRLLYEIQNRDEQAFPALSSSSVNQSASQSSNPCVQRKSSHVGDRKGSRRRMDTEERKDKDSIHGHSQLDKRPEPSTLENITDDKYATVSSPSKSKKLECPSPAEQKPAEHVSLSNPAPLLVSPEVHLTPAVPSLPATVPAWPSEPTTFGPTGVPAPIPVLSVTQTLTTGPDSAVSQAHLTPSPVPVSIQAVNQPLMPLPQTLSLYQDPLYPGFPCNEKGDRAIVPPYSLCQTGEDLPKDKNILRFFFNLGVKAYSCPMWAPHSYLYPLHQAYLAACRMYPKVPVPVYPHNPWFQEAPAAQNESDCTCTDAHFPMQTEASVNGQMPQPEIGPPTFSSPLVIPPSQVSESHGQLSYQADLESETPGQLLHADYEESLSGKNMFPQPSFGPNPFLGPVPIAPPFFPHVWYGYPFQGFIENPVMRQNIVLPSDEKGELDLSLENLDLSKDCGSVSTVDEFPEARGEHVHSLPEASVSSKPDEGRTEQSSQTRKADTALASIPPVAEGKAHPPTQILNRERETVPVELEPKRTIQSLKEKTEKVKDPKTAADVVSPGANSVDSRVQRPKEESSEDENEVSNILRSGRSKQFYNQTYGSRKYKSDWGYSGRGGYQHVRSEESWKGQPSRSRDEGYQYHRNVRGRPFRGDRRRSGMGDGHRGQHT
Outline: as §1

[9] = target: T5, OTUD5 (UniProt Q96G74)
T5 sequence (whole entry): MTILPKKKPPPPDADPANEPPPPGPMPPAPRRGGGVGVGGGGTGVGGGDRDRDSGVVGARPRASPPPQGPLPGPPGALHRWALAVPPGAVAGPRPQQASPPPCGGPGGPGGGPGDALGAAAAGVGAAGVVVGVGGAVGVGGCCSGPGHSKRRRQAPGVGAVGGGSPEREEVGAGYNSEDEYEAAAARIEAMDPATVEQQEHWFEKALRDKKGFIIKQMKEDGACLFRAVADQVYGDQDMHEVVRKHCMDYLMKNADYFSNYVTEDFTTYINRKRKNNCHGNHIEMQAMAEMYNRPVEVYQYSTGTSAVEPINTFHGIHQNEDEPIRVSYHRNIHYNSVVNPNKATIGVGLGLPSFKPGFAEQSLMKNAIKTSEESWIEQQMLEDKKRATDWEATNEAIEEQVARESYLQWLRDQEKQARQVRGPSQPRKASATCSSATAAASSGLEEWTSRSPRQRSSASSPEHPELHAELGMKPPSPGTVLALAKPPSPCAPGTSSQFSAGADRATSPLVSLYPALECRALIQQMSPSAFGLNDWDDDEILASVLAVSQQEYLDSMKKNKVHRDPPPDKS
Outline: as §1

`O=C(CCl)N1CCc2ccccc2C(O)C1` (centres undefined) was tested, and the “log2 ratio of Biotin-Ahx-Ub-VS probe labelling” value (“log2 ratio” for short) [1] was 0.0799, the “log2 ratio” value [2] was -0.585 and the “log2 ratio” value [3] was -0.705. For the same molecule, the “log2 ratio” value [4] was -0.125, the “log2 ratio” value [5] was -0.359 and the “log2 ratio” value [6] was -0.413. For the same molecule, the “log2 ratio” value [7] was 0.0821, the “log2 ratio” value [8] was -0.69 and the “log2 ratio” value [9] was -1.31 (active).
